About 4,100 (1.2%) of roughly 330,000 compounds were called active. Not shown: some 2% with an inconclusive outcome. The entries come from a sample that favours actives as a whole. A number with no mark means an inactive call. Rule for the calls: active = max response of -50% or lower; inconclusive = between -30% and -50%; inactive = -30% or higher.
molecular target: Phosphatidylinositol 5-phosphate 4-kinase type-2 alpha (Homo sapiens) (UniProt P48426); assay: qHTS for Inhibitors of phosphatidylinositol 5-phosphate 4-kinase (PI5P4K); conditions: PI5P4Kalpha enzyme, ADP-Glo luminescence, 60 min; hits give low values; note: value at the top dose of about 77 µM
Sequence (P48426 whole entry, looked up, canonical isoform): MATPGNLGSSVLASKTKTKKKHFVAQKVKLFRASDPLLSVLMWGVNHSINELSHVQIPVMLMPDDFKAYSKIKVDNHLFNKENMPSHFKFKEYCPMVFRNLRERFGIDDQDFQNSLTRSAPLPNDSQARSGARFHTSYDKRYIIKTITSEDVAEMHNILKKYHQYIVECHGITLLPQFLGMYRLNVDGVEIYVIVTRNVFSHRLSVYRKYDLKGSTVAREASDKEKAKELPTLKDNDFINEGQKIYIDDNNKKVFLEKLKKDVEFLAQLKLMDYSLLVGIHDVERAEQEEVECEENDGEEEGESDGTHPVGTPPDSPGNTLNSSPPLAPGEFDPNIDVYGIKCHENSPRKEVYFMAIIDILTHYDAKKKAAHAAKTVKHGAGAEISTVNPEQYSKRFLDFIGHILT
Text: In addition to finding PI5P, we discovered the type II phosphatidylinositol 5-phosphate 4-kinase (PI5P4K) family (alpha, beta, gamma isoforms) that catalyze the conversion of PI5P to PI(4,5)P2. Alternatively, PI(4,5)P2 can also be synthesized through phosphatidylinositol-4-phosphate (PI4P) by the type I phosphatidylinositol 4-phosphate 5-kinases (PI4P5K). These PI5P4K enzymes therefore represent one way by which cells can regulate endogenous PI5P levels and play important roles in insulin signaling and in stress responses.
This proposal aims to identify and optimize specific modulators of human PI5P4K, phosphatidylinositol-5-phosphate 4-kinase (Type II PIPK), a family of kinases that regulate AKT signaling and tumor cell growth. In this project we aim to identify inhibitors of human PI5P4K using a quantitative high-throughput screening approach against the MLSMR containing ~400,000 small molecules.
NIH Chemical Genomics Center [NCGC]
NIH Molecular Libraries Probe Centers Network [MLPCN]
Assay Submitter (PI): Atsuo Sasaki, Beth Israel Deaconess Medical Center
2 microL of PI5P4Kalpha/substrate buffer (columns 1-2, 5-48) are dispensed into Greiner white solid bottom 1536-well assay plates; column 3 receives only PI5P4Kalpha buffer as 0x substrate controls; column 4 receives only substrate buffer as 0x PI5P4Kalpha controls. Final assay buffer consists of 0.038 M HEPES pH 7.4, 0.28 mM EGTA, 0.1% CHAPS, and 5% DMSO (final concentration). Compounds are then transferred via Kalypsys pin tool equipped with 1536-pin array (10 nL slotted pins, V&P Scientific, San Diego, CA). Following addition of compound, 1 microL of ATP (5 microM final concentration, all columns) is added to initiate the reaction. ATP is diluted in an assay buffer consisting of 0.02 M HEPES pH 7.4, 60 mM MgCl2, 15 microM ATP, and 0.1% CHAPS. The plates are then incubated at room temperature for 60 minutes. ADP-Glo reagent 1 is added (2 microL) and plates incubated for 45 minutes, before ADP-Glo reagent 2 (4 microL) is added and plates incubated for 30 minutes. They are then transferred to a ViewLux high-throughput CCD imager (PerkinElmer) wherein single end-point measurements of luminescence are acquired using a clear filter.
% is set by controls: 0 for no effect and ±100 for the full control effect.

SMILES | max response
CC(=O)NCC1=C(c2ccc3ccccc3c2)C[C@@H]2CC[C@H]1N2Cc1ccco1 | -10.1%
O=C(NCC1=C(c2ccc3ccccc3c2)C[C@@H]2CC[C@H]1N2Cc1ccco1)c1cccs1 | -1.39%
O=c1[nH]c2ccccc2n1C1CCN(C(c2ccnc3ccccc23)c2nnnn2Cc2ccccc2)CC1 (configuration not stated) | -3.14%
O=c1[nH]c(=O)n(Cc2ccccc2)c(O)c1/C=N/Nc1c(F)c(F)c(F)c(F)c1F | 4.31%
O=C1NC(=O)N(CCc2ccc(F)cc2)C(=O)/C1=C/C=C/c1ccccc1 | -26.8%
O=C(N/N=C/c1c(O)n(Cc2ccccc2)c(=O)[nH]c1=O)c1ccccc1 | -53.6% (active)
CCC(=NCCc1ccccc1)c1c(O)n(C2CCCCC2)c(=O)[nH]c1=O | -4.68%
O=C1NC(=O)C(Cc2ccccc2)C(=O)N1 | -28.7%
CCOC(=O)c1cccc(C2=C(CNC(=O)c3ccncc3)[C@H]3CC[C@@H](C2)N3Cc2ccccc2)c1 | -3.84%
CCCCC(=O)N/N=C/c1c(O)n(-c2ccccc2)c(=O)[nH]c1=O | -1.14%
O=C(O)CCn1cc(C=C2C(=O)NC(=S)NC2=O)c(-c2cccc(Br)c2)n1 | -58.5% (active)
O=C1NC(=O)C(C/C=C/c2ccccc2)C(=O)N1 | -78.1% (active)
CSCCC(c1nnnn1C(C)(C)C)N1CCC(n2c(=O)[nH]c3ccccc32)CC1 (configuration not stated) | 8.06%
COC(=O)C1=C(c2ccc(OCc3ccccc3)cc2)C[C@@H]2CC[C@H]1N2C(=O)NCc1cccc(F)c1 | 0.749%
COC(=O)C1=C(c2ccc(OCc3ccccc3)cc2)C[C@@H]2CC[C@H]1N2C(=O)NCc1ccc(Cl)cc1 | 5.92%
O=C1NC(=O)N(Cc2ccco2)C(=O)/C1=C\c1cccn1CCOc1ccccc1 | -24.2%
COc1ccc(-n2nnnc2C(c2cccc3ccccc23)N2CCC(n3c(=O)[nH]c4ccccc43)CC2)cc1 (configuration not stated) | 0.885%
CC/C(=N\NC(=O)c1ccccc1O)c1c(O)n(Cc2ccccc2)c(=O)[nH]c1=O | -90.3% (active)
COc1ccc(NC(=O)N2Cc3ccccc3-n3nncc3C2)cc1 | -4.3%
O=c1[nH]c2ccccc2n1C1CCN(C(c2ccccc2)c2nnnn2Cc2ccccc2)CC1 (configuration not stated) | -4.66%
O=C1NC(=O)N(Cc2ccco2)C(=O)/C1=C\c1ccc(-c2ccc(F)cc2)o1 | -73.5% (active)
CCC(=NCCCO)c1c(O)n(-c2ccc(OC)cc2)c(=O)[nH]c1=O | 0.144%

From PubChem BioAssay AID652105 (National Center for Advancing Translational Sciences (NCATS), 2013)
